From PubChem
Sm TGR block – inhibitors of Schistosoma mansoni thioredoxin glutathione reductase; Q962Y6; purified TGR, DTNB reduction, TNB absorbance 405 nm; Potency, µM (titrated, usually from 114 µM), without a hit: top-dose activity change, negative = inhibition, most hits filed as inhibitors; hit rate 3% among 360,000; AID 485364; further: on the % scale 0 is the no-effect control and ±100 the full control effect; nearly all actives have a fitted effect of over 60% in size
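First, TGR (20 nM dispensed) and NADPH were mixed with compound. Second, a 15 min room-temperature incubation followed. Third, further NADPH and then DTNB were added to start the reaction. Finally, TNB absorbance was monitored kinetically.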
SARS PLP yeast – blocks SARS-CoV papain-like protease in a yeast assay; S. cerevisiae expressing SARS-CoV PLpro, growth rescue; Potency, µM (top dose mostly 32.9 µM), for inactives: at the highest dose activity, positive = growth rescue, hits mostly activators; hit rate 0.19% among 330,000; calls by dose curve; further: 0% is about no effect; nearly all actives have a fitted effect of over 55% in size
Pf growth 48h – P. falciparum growth inhibition at 48 hours (one generation) | P. falciparum luciferase growth in erythrocytes, 48 h | Potency, µM (series often up to 28.7 µM), inactives show top-dose activity change, negative = inhibition, actives largely listed as inhibitors | hit rate 5.9% among 310,000 | AID 504832; further: on the % scale 0 is the no-effect control and ±100 the full control effect
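A one-generation exposure of luciferase-tagged malaria parasites in RPMI 1640/Albumax erythrocyte culture, 37 C and 5% CO2. Inhibition is inferred from decreased luminescence after adding detection reagent.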
Pf growth 96h – P. falciparum growth inhibition at 96 hours | P. falciparum luciferase reporter growth, 96 h | Potency, µM (doses to about 28.7 µM), inactives show top-dose activity change, negative = inhibition, hits mostly inhibitors | hit rate 6.9% among 320,000 | AID 504834; further: on the % scale 0 is the no-effect control and ±100 the full control effect
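Two-generation exposure (96 h) targets delayed-death phenotype. Reporter parasites carrying integrated firefly luciferase, in red cells at 2% hematocrit and 0.05% parasitemia final, kept at 37 C, 5% CO2; luminescence loss indicates inhibition.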
An asterisk follows results filed as active; ? = inconclusive; . = not tested or not shown; [ ] = dose if it differs, or a comment. A selection: hits, their analogues and other compounds. The true share with any hit is near 12%. Unless noted, the call rests on the fitted dose curve; in most records, active means well fitted curve in the direction sought with a large enough effect; inconclusive means small, poorly fitted or top-dose-only effect, or another doubt; inactive means no such curve, though single readings can be large; an effect the other way counts as inactive or inconclusive. Potency means the concentration at half of the fitted maximal effect.

SMILES	Sm TGR block	SARS PLP yeast	Pf growth 48h	Pf growth 96h
CC(C)C(NC(=O)c1ccc(F)cc1)C(=O)N1CCOCC1 (stereo unspecified)	0%	0%	1%	-19%
COCCN(C(=O)CSc1nnc(-c2cccc(F)c2)n1N)c1c(N)n(CC(C)C)c(=O)[nH]c1=O	0%	-2%	-12%	6%
Cc1ccc(CNC(=O)CS(=O)(=O)Cc2nc(-c3ccccc3F)oc2C)cc1	-42%	6%	15%	26%
CC1CC(N(C(=O)c2ccc(Cl)cc2)c2ccccc2)c2ccccc2N1C(=O)c1ccco1 (stereo unspecified)	-1%	-12%	.	9.3µM*
O=C(COc1ncnc2ccccc12)Nc1ccc(Cl)c([N+](=O)[O-])c1	-15%	-12%	24%	18%
CCCCN1c2cc(C)c(O)cc2C(C(=O)OCC)C1C (stereo unspecified)	3%	1%	2.1µM*	46%
CC1CCC2(CC1)NC(=O)N(CC(=O)Nc1ccc(C(N)=O)cc1)C2=O (stereo unspecified)	.	3%	.	.
Oc1ccc(/C=N/Nc2ccnc3cc(Cl)ccc23)cc1O	-2%	1%	0.66µM*	0.74µM*
COc1cc(CCC(=O)OCC(=O)NCCc2ccc(S(N)(=O)=O)cc2)cc(OC)c1OC	.	-4%	.	.
CCOC(=O)c1ccccc1NC(=O)Cn1ccn2nc(-c3ccc(OCC)cc3)cc2c1=O	-5%	.	.	.
O=C(COc1ccc(Cl)cc1Cl)N/N=C/c1ccc(OC2OC(CO)C(O)C(O)C2O)cc1 (stereo unspecified)	-6%	1%	0%	-7%
O=C(N/N=C/c1ccccn1)c1sc2ccccc2c1Cl	4%	-6%	?	?
O=C(c1cccs1)N1CCN(S(=O)(=O)c2cccc(Cl)c2Cl)CC1	-5%	0%	?	-10%
Cc1ccc(CN2CCNC(=O)C2CC(=O)NCCCn2ncc3ccccc32)o1 (stereo unspecified)	25µM*	1%	10%	?
CCOC(=O)CC(=O)CSc1nc2ccccc2c(=O)n1CCc1ccccc1	-3%	.	.	.
O=C(NC1CCNCC1)C1CC1	-35%	2%	18%	46%
COc1ccc(S(=O)(=O)NC2CCCCC2)cc1-n1cnnn1	8%	-1%	0%	2.6µM*
CC(=O)N1N=C(c2ccc(C)cc2)OC1c1ccc(Br)cc1 (stereo unspecified)	-19%	1%	73%	-13%
O=C1c2oc3ccc(Cl)cc3c(=O)c2C(c2ccco2)N1CCN1CCOCC1 (stereo unspecified)	35µM*	-15%	8.3µM*	?
CCOc1cc(/C=C2\CN(C)C/C(=C\c3ccc(O)c(OCC)c3)C2=O)ccc1O	13µM*	-1%	2%[0.00184 µM]	?
COc1cc(CN(C(=O)c2ccccc2[N+](=O)[O-])c2ccccn2)cc(OC)c1OC	4%	.	.	.
CC(=O)C1=C(C)Nc2ncnn2C1c1cccc(OCc2ccccc2)c1 (stereo unspecified)	-8%	-2%	10µM*	0%
COCCCn1c(SCc2cccc(C(F)(F)F)c2)nc2cc(OC)c(OC)cc2c1=N	0%	-30%	?	?
Cc1ccc(C(=O)NC(C)c2ccc(-n3ccnc3)cc2)o1 (stereo unspecified)	-12%	2%	0%	-3%
CC1=C(c2ccc(C)c(C)c2)S(=O)(=O)N=C1N1CCC(C(=O)Nc2cccc(F)c2)CC1	-2%	.	.	.
SMILES	Sm TGR block	SARS PLP yeast	Pf growth 48h	Pf growth 96h
OC(CNCC1(N2CCCCC2)CCCCC1)COc1ccc(Cl)cc1Cl (stereo unspecified)	-1%	0%	3.3µM*	?
COc1cc([C@@H]2[C@H]3CNCC=C3C(C#N)=C(N)C2(C#N)C#N)ccc1OC(C)C	?	1%	13µM*	-12%
CC(C)(C)NC(=S)NC(=O)C12CC3CCC(CC(C3)C1)C2	0%	-12%	10µM*	0%
CCCc1c(C(=O)Nc2ccc(OC)cc2)cnn1-c1ccccc1	15%	-1%	8%	?
Cc1ccc[n+](C(C)C(=O)Nc2ccc([N+](=O)[O-])cc2C)c1 (stereo unspecified)	1%	-1%	3%	29%
Cc1ccc2nc(SCC(=O)NCc3ccco3)c(C)cc2c1	40µM*	14%	?	0%
C=CCc1ccc(O)c(-c2ccc(O)c(CC=C)c2)c1	45µM*	-3%	?	8.3µM*
COc1ccccc1NC(CC(=O)c1ccccc1)C(=O)OCC(=O)c1ccc(F)cc1 (stereo unspecified)	20µM*	-41%	82%	-2%
COc1ccccc1N1CCN(C(=O)c2ccccc2N(C)S(=O)(=O)c2ccc(C)cc2)CC1	3%	-6%	10µM*	?
Cc1ccc(-n2c([O-])nc(-[n+]3ccccc3)c2C=O)cc1	40µM*	5%	0%	-17%
